Data as given in PubChem BioAssay (Tox21).
Inconclusive results are not listed. Activity calls are given as the source filed them. Calls follow the shape of the full dose curve. Non-standard residues stand in square brackets, D forms with d. Residues, ends and D or L forms follow the SMILES beside them. *: point of attachment. Sta = CC(C)C[C@H](N)[C@@H](O)CC(=O)O; Isovaleryl = CC(C)CC(=O)*

Key:
[1] = biological target: Acetylcholinesterase (Homo sapiens) (UniProt P22303); experiment: Acetylcholinesterase (AChE) small molecule antagonists: colormetric cell-based qHTS assay (AID 1347395); also: nearly all actives have a fitted effect of over 30% in size; also: potency is read from the fitted curve at half-maximal effect
How it was run: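 Cells (SH-SY5Y, 2,000 per well) are seeded and left overnight at 37 C. Compound is added for 30 min, then DTNB and acetylthiocholine for a further 90 min at 37 C before absorbance-based thiocholine detection.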

[2] = biological target: Acetylcholinesterase (Homo sapiens) (UniProt P22303); experiment: Acetylcholinesterase (AChE) small molecule antagonists: enzyme-based qHTS assay (AID 1347397); settings: Potency: AChE enzyme activity inhibition; outcome: AChE enzyme activity inhibition; also: nearly all actives have a fitted effect of over 55% in size; also: potency is read from the fitted curve at half-maximal effect
How it was run: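 Recombinant human AChE, dispensed at 50 mU/mL, was preincubated with Tox21 10K compounds or DMSO vehicle for 30 min at room temperature. DTNB plus acetylthiocholine was then added, and thiocholine was measured colorimetrically after a further 10 min.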

[3] = biological target: Acetylcholinesterase (Homo sapiens) (UniProt P22303); experiment: Acetylcholinesterase (AChE) small molecule antagonists: fluorescence cell-based qHTS assay (AID 1347398); settings: Potency: AChE activity; outcome: AChE activity; also: nearly all actives have a fitted effect of over 50% in size; also: potency is read from the fitted curve at half-maximal effect
How it was run: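 Human SH-SY5Y cells were plated overnight at 37 C, exposed to compound for 30 min at 37 C, 5% CO2, then given acetylthiocholine plus Thiolite Green for 40 min at room temperature; thiocholine fluorescence (Ex/Em 490/520 nm) reports endogenous AChE activity.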

[4] = biological target: Acetylcholinesterase (Homo sapiens) (UniProt P22303); experiment: Acetylcholinesterase (AChE) small molecule antagonists: enzyme-based qHTS assay with human liver microsomes (AID 1347399); settings: Potency: qHTS inhibition; outcome: qHTS inhibition; also: nearly all actives have a fitted effect of over 60% in size
How it was run: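 Recombinant human AChE (50 mU/mL in the enzyme mix) and human liver microsomes (0.25 mg/mL final) were preincubated with compound and NADPH (0.25 mg/mL final) for 30 min at 37 C. Acetylthiocholine/DTNB was then added; thiocholine was read colorimetrically after 10 min at room temperature.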
% is scaled to controls: 0 for no effect and ±100 for the full control effect.

Acetylcholinesterase (Homo sapiens), sequence (P22303 whole entry, looked up): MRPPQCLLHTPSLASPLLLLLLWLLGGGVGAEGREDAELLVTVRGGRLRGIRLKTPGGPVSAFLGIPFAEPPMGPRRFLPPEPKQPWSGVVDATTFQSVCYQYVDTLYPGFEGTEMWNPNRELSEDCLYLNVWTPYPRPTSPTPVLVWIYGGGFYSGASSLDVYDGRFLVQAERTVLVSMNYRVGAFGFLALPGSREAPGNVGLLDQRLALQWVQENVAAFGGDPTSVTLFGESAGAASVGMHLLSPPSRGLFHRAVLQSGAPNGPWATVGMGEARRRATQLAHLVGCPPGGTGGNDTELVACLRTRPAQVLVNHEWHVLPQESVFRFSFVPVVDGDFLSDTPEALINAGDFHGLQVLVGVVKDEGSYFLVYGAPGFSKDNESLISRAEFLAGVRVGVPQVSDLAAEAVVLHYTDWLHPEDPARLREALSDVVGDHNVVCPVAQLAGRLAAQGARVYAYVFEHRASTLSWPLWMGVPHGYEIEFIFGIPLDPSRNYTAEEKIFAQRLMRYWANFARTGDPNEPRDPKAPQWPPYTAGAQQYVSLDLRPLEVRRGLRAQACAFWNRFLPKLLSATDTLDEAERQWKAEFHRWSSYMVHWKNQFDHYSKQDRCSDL

C1CCCNCCC1
inactive: Potency [1] | Potency [2] | Potency [3] | Potency [4]

CC(=O)Nc1ccc(OC(=O)c2ccccc2OC(C)=O)cc1
inactive: Potency [1] | Potency [2] | Potency [3] | Potency [4]

OCCNCCO
inactive: Potency [1] | Potency [2] | Potency [3] | Potency [4]

COc1cc2c(c(OC)c1OC)-c1ccc(OC)c(=O)cc1[C@@H](NC(C)=O)CC2
inactive: Potency [1] | Potency [2] | Potency [3] | Potency [4]

CC(C)CC(=O)N[C@H](C(=O)N[C@H](C(=O)N[C@@H](CC(C)C)[C@@H](O)CC(=O)N[C@@H](C)C(=O)N[C@@H](CC(C)C)[C@@H](O)CC(=O)O)C(C)C)C(C)C (Isovaleryl-VV[Sta]A[Sta]-OH)
inactive: Potency [1] | Potency [2] | Potency [3] | Potency [4]

COS(C)(=O)=O
inactive: Potency [1] | Potency [2] | Potency [3] | Potency [4]

Oc1ccc(C(c2ccc(O)cc2)C(Cl)(Cl)Cl)cc1
inactive: Potency [1] | Potency [2] | Potency [3] | Potency [4]

CN1C(C(=O)Nc2ccccn2)=C(O)c2ccccc2S1(=O)=O
inactive: Potency [1] | Potency [2] | Potency [3] | Potency [4]

COCCOCCOC
inactive: Potency [1] | Potency [2] | Potency [3] | Potency [4]

O=c1[nH]cccc1O
inactive: Potency [1] | Potency [2] | Potency [3] | Potency [4]

C[Si](C)(C)O[Si](C)(C)O[Si](C)(C)C
inactive: Potency [1] | Potency [2] | Potency [3] | Potency [4]

O=S1(=O)OC(c2ccc(O)cc2)(c2ccc(O)cc2)c2ccccc21
inactive: Potency [1] | Potency [2] | Potency [3] | Potency [4]

OCCO
inactive: Potency [1] | Potency [2] | Potency [3] | Potency [4]

CNC(=O)Nc1ccc(Cl)c(Cl)c1
inactive: Potency [1] | Potency [2] | Potency [3] | Potency [4]

Cc1ccc(C)c([N+](=O)[O-])c1
inactive: Potency [1] | Potency [2] | Potency [3] | Potency [4]

CCCCCCCC/C=C\CCCCCCCCN
inactive: Potency [1] | Potency [2] | Potency [3] | Potency [4]

CN(C)CCc1c[nH]c2ccc(C[C@H]3COC(=O)N3)cc12
inactive: Potency [1] | Potency [2] | Potency [3] | Potency [4]

CCCS(=O)c1ccc2nc(NC(=O)OC)[nH]c2c1 (stereo not given)
inactive: Potency [1] | Potency [2] | Potency [3] | Potency [4]

CCn1c2ccccc2c2ccccc21
inactive: Potency [1] | Potency [2] | Potency [3] | Potency [4]

Cc1[nH]c(C)c(Cl)c(=O)c1Cl
inactive: activity, negative = inhibition [1] 1.65% [at 23.6 µM] | activity change, negative = inhibition [2] -0.693% [at 23.6 µM] | activity change, negative = inhibition [3] -0.55% [at 23.8 µM] | activity change, negative = inhibition [4] -0.336% [at 23.6 µM]

CCCCNC(=O)NS(=O)(=O)c1ccc(N)cc1
inactive: Potency [1] | Potency [2] | Potency [3] | Potency [4]

CCCCC(=O)O[C@]1(C(=O)CO)CC[C@H]2[C@@H]3CCC4=CC(=O)CC[C@]4(C)[C@H]3[C@@H](O)C[C@@]21C
inactive: Potency [1] | Potency [2] | Potency [3] | Potency [4]

COC(=O)C1=C(C)NC(C)=C(C(=O)OCCc2ccc(N3CCN(C(c4ccccc4)c4ccccc4)CC3)cc2)C1c1cccc([N+](=O)[O-])c1 (stereo not given)
inactive: Potency [1] | Potency [2] | Potency [3] | Potency [4]

CCOc1ccc(N=Nc2ccc(/C=C/c3ccc(N=Nc4ccc(OCC)cc4)cc3S(=O)(=O)O)c(S(=O)(=O)O)c2)cc1
inactive: Potency [1] | Potency [2] | Potency [3] | Potency [4]

CC1(C)CC(N)CC(C)(CN)C1 (stereo not given)
inactive: Potency [1] | Potency [2] | Potency [3] | Potency [4]

CC(=O)/C=C/C1=C(C)CCCC1(C)C
active: Potency [1] 35.6 µM | Potency [3] 10.2 µM
inactive: Potency [2] | Potency [4]

Cc1ccc2ccccc2c1[N+](=O)[O-]
inactive: Potency [1] | Potency [2] | Potency [3] | Potency [4]

CCCCOCC(C)OCC(C)O (stereo not given)
inactive: Potency [1] | Potency [4]
active: Potency [2] 57.8 µM | Potency [3] 29 µM

CCC(C)(O)CCC=C(C)C (stereo not given)
inactive: Potency [1] | Potency [2] | Potency [3] | Potency [4]

FB(F)F
inactive: Potency [1] | Potency [2] | Potency [3] | Potency [4]

CCCCCCC(O)CCCCCCCCCCC(=O)OC (stereo not given)
inactive: Potency [1] | Potency [2] | Potency [3] | Potency [4]

COC(=O)Nc1nc2ccc(C(=O)c3cccs3)cc2[nH]1
inactive: Potency [1] | Potency [2] | Potency [3] | Potency [4]

COc1cc(S(=O)(=O)Nc2ccccc2)c(OC)cc1N
inactive: Potency [1] | Potency [2] | Potency [3] | Potency [4]

C[C@]12CCC(=O)C=C1CC[C@@H]1[C@@H]2C(=O)C[C@@]2(C)[C@H]1CC[C@]2(O)C(=O)CO
inactive: Potency [1] | Potency [2] | Potency [3] | Potency [4]

ONc1ccccc1
inactive: Potency [1] | Potency [2] | Potency [3] | Potency [4]

Cc1ccc(-c2ccccc2C#N)cc1
inactive: Potency [1] | Potency [2] | Potency [3] | Potency [4]

CCCC(=O)OCCC(C)C
inactive: Potency [1] | Potency [2] | Potency [3] | Potency [4]

CC1(C)Oc2ccc(C#N)cc2[C@@H](N2CCCC2=O)[C@@H]1O
inactive: Potency [1] | Potency [2] | Potency [3] | Potency [4]

O=C(/C=C/c1ccccc1)OCCCc1ccccc1
inactive: Potency [1] | Potency [2] | Potency [3] | Potency [4]

Cc1[nH]nc2c1N=C(c1ccccc1Cl)c1cc([N+](=O)[O-])ccc1N2
inactive: Potency [1] | Potency [2] | Potency [3] | Potency [4]

Cn1c(=O)c2[nH]c(Br)nc2n(C)c1=O
inactive: Potency [1] | Potency [2] | Potency [3] | Potency [4]

C[Si](C)(CCCN)O[Si](C)(C)CCCN
inactive: Potency [1] | Potency [2] | Potency [3] | Potency [4]

O=c1ccc2ccccc2o1
inactive: Potency [1] | Potency [2] | Potency [3] | Potency [4]

CCC(C)c1cc([N+](=O)[O-])cc([N+](=O)[O-])c1OC(=O)OC(C)C (stereo not given)
inactive: Potency [1] | Potency [2] | Potency [3] | Potency [4]

O=C(O)c1cc(-c2ccccc2)nc2ccccc12
inactive: Potency [1] | Potency [2] | Potency [3] | Potency [4]

O=C1Nc2ccccc2C1=O
inactive: Potency [1] | Potency [2] | Potency [3] | Potency [4]

COC(=O)c1ccccc1O
inactive: Potency [1] | Potency [2] | Potency [3] | Potency [4]

CNC(=O)[C@H]1O[C@@H](n2cnc3c(NCc4cc(Cl)ccc4OCc4cc(C)no4)ncnc32)[C@H](O)[C@@H]1N
inactive: Potency [1] | Potency [2] | Potency [3] | Potency [4]

Cc1cc(C)cc(OCC2CNC(=O)O2)c1 (stereo not given)
inactive: Potency [1] | Potency [2] | Potency [3] | Potency [4]

C[Si](C)O[Si](C)(C)O[Si](C)(C)O[Si](C)C
inactive: Potency [1] | Potency [2] | Potency [3] | Potency [4]

C=C(C)C(=O)OCCCCCCCCCCCC
inactive: Potency [1] | Potency [2] | Potency [3] | Potency [4]

CC(=O)OCC(=O)[C@@]1(O)[C@H](C)C[C@H]2[C@@H]3CCC4=CC(=O)C=C[C@]4(C)[C@@]3(F)[C@@H](O)C[C@@]21C
inactive: Potency [1] | Potency [2] | Potency [3] | Potency [4]

CCCCCCCC(C)=O
inactive: Potency [1] | Potency [2] | Potency [3] | Potency [4]

Clc1ccc(Nc2nnc(Cc3ccncc3)c3ccccc23)cc1
inactive: Potency [1] | Potency [2] | Potency [3] | Potency [4]

CC(C)[C@@H]1CC[C@@H](C)C[C@H]1O
inactive: Potency [1] | Potency [2] | Potency [3] | Potency [4]

OCCc1ccccc1
inactive: Potency [1] | Potency [2] | Potency [3] | Potency [4]

c1ccc2ccccc2c1
inactive: Potency [1] | Potency [2] | Potency [3] | Potency [4]

Nc1ccn([C@H]2CC[C@@H](CO)O2)c(=O)n1
inactive: Potency [1] | Potency [2] | Potency [3] | Potency [4]

NC(=O)NC(=O)Cc1ccccc1
inactive: Potency [1] | Potency [2] | Potency [3] | Potency [4]

OC[C@H](Cc1cccc(O)c1)[C@H](CO)Cc1cccc(O)c1
inactive: Potency [1] | Potency [2] | Potency [3] | Potency [4]
